Compound activity as filed in PubChem.
CYP2C9 inh: blockers of cytochrome P450 2C9 activity – biochemical, luminescence, ADME assay, primary screen; P11712; CYP2C9 Supersomes, luciferin-H conversion; inhibition, % at 5 µM; 20% of 96,000 active;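 active means blocking of liver enzyme CYP2C9 beyond about 50% at 5 µM, limit read from the data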
Target sequence (P11712 whole entry, looked up): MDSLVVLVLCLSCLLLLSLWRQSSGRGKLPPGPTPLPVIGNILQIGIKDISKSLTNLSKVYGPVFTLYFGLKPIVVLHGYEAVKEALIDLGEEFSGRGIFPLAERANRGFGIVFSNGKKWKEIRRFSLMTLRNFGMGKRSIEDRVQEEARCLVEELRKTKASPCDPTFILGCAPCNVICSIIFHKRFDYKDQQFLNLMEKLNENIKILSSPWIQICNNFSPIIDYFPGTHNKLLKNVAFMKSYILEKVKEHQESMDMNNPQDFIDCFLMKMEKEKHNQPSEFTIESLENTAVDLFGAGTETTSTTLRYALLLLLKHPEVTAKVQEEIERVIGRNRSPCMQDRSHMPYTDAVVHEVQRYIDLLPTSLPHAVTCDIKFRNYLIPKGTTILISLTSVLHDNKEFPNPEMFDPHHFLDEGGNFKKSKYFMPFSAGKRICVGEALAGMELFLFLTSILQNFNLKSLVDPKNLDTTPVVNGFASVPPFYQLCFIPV
Measles CPE: compounds protecting cells from measles virus cytopathic effect, primary screen, measles RdRp inhibitor project, single point, MLSMR library, absorbance; Measles virus-infected cells, CPE protection; protection (pct of control), % at 4 µM; 1.5% of 140,000 active; AID 841, 2007; in the data active means protection mostly above about 24%, no sharp cut-off; inactive means mostly below about 26%
CYP2C9 act: human CYP2C9 activators, primary screen, biochemical, luminescence. recombinant CYP2C9, luciferin-H conversion; stronger effect = higher value; factor 1 = untreated enzyme, 0 = blocked. activation factor at 5 µM. 1.4% of 96,000 active;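 active means activation factor of 2 or more for CYP2C9 at a 5 µM dose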
CYP2C19 act: human CYP2C19 activators, primary screen, biochemical, luminescence. Cytochrome P450 2C19 (Homo sapiens), P33261. recombinant CYP2C19, luciferin-H EGE luminescence; stronger effect = higher value; 0 = fully inhibited enzyme, 1 = untreated enzyme. activation factor at 5 µM. 96,000 tested, under 10 active. AID 1025, 2008;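 active means activation factor of at least 2 at 5 µM in the primary screen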
CYP2C19 inh: blockers of cytochrome P450 2C19 activity – biochemical, luminescence, ADME assay, primary screen | P33261 | 21% of 96,000 active | AID 778, 2007 | inhibition, % at 5 µM | CYP2C19 Supersomes, luciferin-H EGE luminescence, 30 min;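 active means CYP2C19 inhibition above a set limit at 5 µM in the primary screen, cut at about 50% in these data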
Large screens that a line does not name were inactive. Most compounds without a hit are left out; they make up all but 22% or so of the library.

O=C(COc1ccccc1Br)NCCc1nc2ccccc2[nH]1	none (no result: CYP2C9 inh, CYP2C9 act, CYP2C19 act, CYP2C19 inh)
C=CCn1c(SCC(=O)c2ccc(O)c(O)c2)nnc1-c1ccccc1OC	CYP2C19 inh 75
CC(NC(=O)COC(=O)CC(c1ccccc1)c1ccccc1)c1ccccc1 (stereo not drawn)	none (no result: CYP2C9 inh, CYP2C9 act, CYP2C19 act, CYP2C19 inh)
CCOC(=O)C(C(=O)Nc1cccc(C)n1)C1CCCCC1 (stereo not drawn)	CYP2C9 inh 82, CYP2C19 inh 80
COc1ccc(N2C(=O)C(Cl)=C(N3CCCC3)C2=O)cc1	none
COc1cc(SC)ccc1C(=O)Nc1ccc2c(c1)OCCO2	CYP2C9 inh 58, CYP2C19 inh 91
CCCn1c(/N=C/c2c[nH]c3ccccc23)nc2ccccc21	none
O=C(NC12CC3CC(CC(C3)C1)C2)c1ccc(COc2ccc(Cl)cc2[N+](=O)[O-])o1	CYP2C9 inh 75
O=S(=O)(Nc1cccc(C(F)(F)F)c1)c1cccnc1	none
CCn1c(SCC(=O)c2cc(C)n(C)c2C)nnc1-c1ccccc1	CYP2C19 inh 100
Cc1ccc(N(O)C(=O)OCCNC(=O)Nc2ccccc2)cc1	CYP2C9 inh 92, CYP2C19 inh 94
CN(C)S(=O)(=O)Nc1ccc(Br)cc1F	none
COc1ccc(-c2cc(N)n(S(=O)(=O)Cc3ccccc3)n2)c(OC)c1	none (no result: CYP2C9 inh, CYP2C9 act, CYP2C19 act, CYP2C19 inh)
CCn1c(N2CCN(C(=S)NCC(C)C)CC2)nc2ccccc21	none
Cn1c(=O)c2c(SCC(=O)Nc3ccc4c(c3)OCCO4)nc(CC(C)(C)C)nc2n(C)c1=O	CYP2C9 inh 74.1, CYP2C19 inh 59.4
C/C=C/C(=O)Nc1cccc(C(F)(F)F)c1	none (no result: CYP2C9 inh, CYP2C9 act, CYP2C19 act, CYP2C19 inh)
O=C(CSc1nc2ccccc2c(=O)n1NC(=O)Cc1ccccc1)NCc1ccccc1	CYP2C9 inh 93
Cc1ccc(Cn2ccc(NC(=O)c3cc(-c4ccc(Cl)cc4)on3)n2)cc1	none
COc1ccc(Cl)cc1C(=O)NCC(C)C	CYP2C9 act 3.1
CCOc1ccc(S(=O)(=O)n2ccc(C)n2)c2ccccc12	none
CCn1c(SCC(=O)NCc2ccccc2)nc2ccccc2c1=O	none
O=C(NCc1cccnc1)C1c2ccccc2C(=O)N1C1CCCC1 (stereo not drawn)	CYP2C19 inh 74.7
COC(=O)C1CCN(C(=O)Cc2ccc(OC)c(OC)c2)CC1	none (no result: CYP2C9 inh, CYP2C9 act, CYP2C19 act, CYP2C19 inh)
OC(CC1CC12c1ccccc1-c1ncccc12)(c1ccccc1)c1ccccc1 (stereo not drawn)	CYP2C9 inh 97, CYP2C19 inh 92
CCCCOC(=O)c1ccc(NC(=O)Nc2ccc(OC)c(OC)c2)cc1	none
Cc1ccc2oc(=O)c3cnn(CC(=O)N4CCN(c5ccccc5)CC4)c3c2c1	none
COc1ccc(C2=Nn3c(nnc3-c3ccncc3)SC2)cc1OC	CYP2C9 inh 60.6
Cc1ccc(NC(=O)CSc2nccn2Cc2ccccc2)cc1C	CYP2C9 act 2
O=C1CCN(Cc2nnnn2CC2CCCO2)c2ccccc2N1 (stereo not drawn)	none
Fc1ccc2c(c1)C1C=CCC1C(c1cc3c(cc1Br)OCO3)N2 (stereo not drawn)	CYP2C9 inh 69.2
CC1CCCC(NC(=O)COC(=O)c2ccc(N(C)C)cc2)C1C (stereo not drawn)	CYP2C9 inh 54, CYP2C19 inh 83
CCC(C)n1cnc2c(c1=O)c1nc3ccccc3nc1n2Cc1ccc2c(c1)OCO2 (stereo not drawn)	CYP2C9 inh 98.8, CYP2C19 inh 81.1
Cn1c(=O)c(=O)n(C)c2cc(S(=O)(=O)N3CCC(Cc4ccccc4)CC3)ccc21	none
CCOc1ccc2nc(NCCNC(=O)C(C)C)c(C)cc2c1	CYP2C9 inh 94, CYP2C19 inh 77
COc1cc(/C=N/NC(=O)CC23CC4CC(CC(C4)C2)C3)cc(Br)c1OCC(=O)N(C)C	none (no result: CYP2C9 inh, CYP2C9 act, CYP2C19 act, CYP2C19 inh)
CCCNc1cc(C)c(C#N)c2nc3ccccc3n12	none (no result: CYP2C9 inh, CYP2C9 act, CYP2C19 act, CYP2C19 inh)
O=C(Nc1ccc(Cl)cc1F)c1ccccc1Br	none (no result: CYP2C9 inh, CYP2C9 act, CYP2C19 act, CYP2C19 inh)
COc1cccc(C(=O)CSc2nnc(-c3ccco3)n2CC2CCCO2)c1 (stereo not drawn)	CYP2C19 inh 67
Cc1ccc2c(c1)nnn2C1CCN(C(=O)NC23CC4CC(CC(C4)C2)C3)CC1	CYP2C19 inh 55
Clc1ccc(-n2nnnc2CN2CCOCC2)cc1	none
C/C(=N/NC(=O)CNC(=O)Cc1ccccc1)c1ccco1	none (no result: CYP2C9 inh, CYP2C9 act, CYP2C19 act, CYP2C19 inh)
CCOC(=O)C(CC)Sc1nnc(COc2ccc(C)cc2)n1-c1ccccc1 (stereo not drawn)	Measles CPE 27.7 (no result: CYP2C9 inh, CYP2C9 act, CYP2C19 act, CYP2C19 inh)
COc1ccc(-c2nn(CC(=O)Nc3ccc(Cl)c(Cl)c3)c(=O)c3ccccc23)cc1	CYP2C9 inh 87
COC(=O)C1=C(N)Oc2cc(C)n(Cc3ccccc3)c(=O)c2C1c1ccccc1 (stereo not drawn)	CYP2C9 inh 75
CCOc1ccc(Cl)cc1S(=O)(=O)n1cnc2cc(C)c(C)cc21	CYP2C9 inh 58, CYP2C19 inh 91
CCC(C)(C(=O)NC1CCCCC1)N(Cc1ccco1)C(=O)c1ccc2c(c1)OCO2 (stereo not drawn)	CYP2C9 inh 60.3, CYP2C19 inh 83.4
CCN(CC)C(=O)CSc1nnc(CCNC(=O)OC(C)(C)C)o1	none
COCCOC(=O)c1[nH]c2c(c1C)C(=O)C(C(=O)OC)C(C)C2 (stereo not drawn)	none
CCOc1ccc(NC(=O)C2CC(=O)N(C)C(=Nc3ccc4c(c3)OCO4)S2)cc1 (stereo not drawn)	none
O=C(O)c1cc(C2CC2)nn1-c1ccccc1	none
CC1=C(C(=O)OC(C)C)C(c2cccs2)N2C(=O)CCSC2=N1 (stereo not drawn)	CYP2C19 inh 51
O=C1CC(N2CCCN(C3CC(=O)N(c4ccc(F)cc4)C3=O)CC2)C(=O)N1c1ccc(F)cc1 (stereo not drawn)	Measles CPE 55
CCCc1cc(=O)n2[nH]c(NCc3ccccc3F)nc2n1	none
O=C(NCc1cccs1)C1CCCN1S(=O)(=O)c1ccccc1F (stereo not drawn)	CYP2C19 inh 52.7
Cn1cccc1Cc1nnc(SCC(=O)Nc2ccc(Cl)cc2)n1-c1ccc(F)cc1	CYP2C9 inh 58, CYP2C19 inh 54
CCc1nc2c(cnn2-c2ccc(Cl)cc2)c(=O)n1-c1ccc(OC)cc1	Measles CPE 55.6
COc1ccc(NC(=O)COc2nc(N(C)C)nc(N(C)C)n2)cc1	none
CCOc1ccc2nc(NCCNC(=O)C3CC3)c(C)cc2c1	CYP2C9 inh 52, CYP2C19 inh 56 (no result: Measles CPE)
Cc1cc(C)n(-c2nc3ccccc3c(=O)n2OCC(=O)Nc2c(C)cccc2C)n1	CYP2C9 inh 52
O=C1CC(c2cccs2)c2cc3c(cc2N1)OCCO3 (stereo not drawn)	CYP2C9 inh 71, CYP2C19 inh 68
CCc1ccc(N(CC(=O)O)S(=O)(=O)c2c(C)noc2C)cc1	none
COc1ccc(S(=O)(=O)Nc2cc(C(=O)NCCC(C)C)ccc2N2CCOCC2)cc1	CYP2C9 inh 61
